# Compound activity deposited in PubChem by several laboratories.
# Most compounds without a hit are left out; they make up all but 2.3% or so of the library.
# HTR2A ag = agonists of mouse serotonin 5-HT2A receptor (HTR2A). P35363. CHO-K1 mHTR2A beta-arrestin complementation, luminescence; percent of 30 µM serotonin response. activation, % at 7.6 µM. 0.66% of 360,000 active;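 active = activation above a run cutoff, the mean activation of all tested compounds plus 3 SD, cut at about 14% in these data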;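 note: 0% = plate median of compound wells and 100% = 30 µM serotonin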
# NTR1 agonist = NTR1 (human) agonism; activation, % at 20 µM; 0.17% of 330,000 active; NTR1-U2OS beta-arrestin-GFP spot imaging, agonist mode; AID 493036; P30989;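 active = activation at or above 40% of the spot to cytoplasm intensity ratio, with at least 20 cells analyzed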;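 note: 0% = DMSO without peptide and 100% = 100 nM NTR1 peptide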
# Granule exo inh = blocks lytic granule exocytosis; 0.66% of 360,000 active; inhibition, % at 10 µM; TALL-104 LAMP-1 surface exposure, flow cytometry; cells stimulated with thapsigargin and PMA;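 active = inhibition above about 55%, limit read from the data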
# ABHD5-PLIN5 inh = inhibitors of human ABHD5-perilipin-5 interaction; Split G. princeps luciferase complementation, luminescence, 4 h; inhibition, % at 4 µM; 0.78% of 360,000 active; AID 602281;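 active = inhibition above the mean inhibition across every tested compound plus 3 SD, cut at about 22% in these data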;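 note: 0% = DMSO only wells and the 100% control is not disclosed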
# Beta2AR agonist = activates human beta-2 adrenergic receptor causing internalization; Am2.2-beta2AR cells, FAP receptor internalization, flow cytometry; response, % (no concentration beside the values); 0.43% of 340,000 active; AID 504454;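 active = response above a set limit, near 3 SD of response in nonfluorescent compounds, cut at about 42% in these data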
# Target sequence (P07550 whole entry, looked up): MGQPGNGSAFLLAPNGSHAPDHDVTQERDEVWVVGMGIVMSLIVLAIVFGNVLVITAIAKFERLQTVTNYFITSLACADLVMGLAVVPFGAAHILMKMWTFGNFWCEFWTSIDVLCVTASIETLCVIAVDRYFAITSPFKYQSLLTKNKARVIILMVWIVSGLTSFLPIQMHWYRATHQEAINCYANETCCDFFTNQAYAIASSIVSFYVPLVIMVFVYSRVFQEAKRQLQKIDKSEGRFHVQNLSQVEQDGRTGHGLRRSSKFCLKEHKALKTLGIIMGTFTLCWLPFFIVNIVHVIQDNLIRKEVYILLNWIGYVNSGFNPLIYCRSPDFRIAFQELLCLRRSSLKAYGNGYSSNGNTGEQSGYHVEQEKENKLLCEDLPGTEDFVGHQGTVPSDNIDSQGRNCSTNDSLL
# B2AR ag CP1 = agonists of human beta-2 adrenergic receptor; percent response (surface receptor), % at 10 µM; 25% of 1,100 active; shares compounds with Beta2AR agonist; Am2.2-beta2AR cells, FAP surface receptor, flow cytometry; hits give low values; AID 540358;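 active = surface receptor percent response at or below 58%, roughly 3 SD from nonfluorescent compounds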
# FAP fluor counter = counter-screen for beta-2AR agonists: fluorescence in Am2.2 cells; shares compounds with Beta2AR agonist; FAP fluorogen flow cytometry, fluorescence counterscreen; hits give low values; calls only at 10 µM; 1,100 tested, under 10 active;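 active = percent response below a set limit in fluorescence channel 1 and below 50% in channel 8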
# Active calls of the source: *; i = inactive; · = no result given; ! = not confirmed by another sample.
SMILES,HTR2A ag,NTR1 agonist,Granule exo inh,ABHD5-PLIN5 inh,Beta2AR agonist,B2AR ag CP1,FAP fluor counter
O=c1[nH]c2ccccc2cc1CN(Cc1cccnc1)S(=O)(=O)c1ccc(Cl)cc1,0,2,-2,4,-9,153,i
CC1(C(=O)NS(=O)(=O)c2ccc(Cl)s2)CCN1C(=O)c1ccccc1CCc1ccccc1 (stereo not drawn),6,·,1,-4,·,·,·
COC(=O)c1cc([N+](=O)[O-])c(-n2cncn2)c([N+](=O)[O-])c1,3,·,3,6,50*,34*,i
CCN(CC)C(=O)CSc1nc(-c2ccccc2)cc(=O)[nH]1,-3,-2,6,-1,-2,120,i
O=C1ON=C(c2ccccc2)/C1=C/c1cccnc1,0,·,-5,-8,-3,100,i
CCC(=O)N1COC[C@@H]1Cc1ccccc1,0,-1,1,-8,-1,107,i
COc1ccc(C(CNc2nc(-c3cccnc3)nc3ccccc23)N(C)C)cc1 (stereo not drawn),-6,0,41,2,9,·,·
CC(C)C[C@@]12C(=O)N(c3cccc(Cl)c3)C(=O)N1[C@H](c1ccc(Br)cc1)[C@@H]1C(=O)N(C(C)(C)C)C(=O)[C@@H]12,2,0,-5,-8,3,·,·
COC(=O)C1=C(C)N(Cc2ccccc2)C(=NCCc2cccnc2)N[C@H]1c1ccc(Br)cc1,-4,19,52,15,47*,85,i
Cc1nc2cc(N3CCCCC3)c(NC(=O)c3ccncc3)cc2c(=O)n1Cc1ccccc1,3,·,4,2,4,·,·
NC(=O)N/N=C/c1ccccc1OC(=O)c1cc2ccccc2oc1=O,-3,-1,-8,2,-5,·,·
CC(Sc1nc(-c2ccc(F)cc2)cs1)C(=O)Nc1ccc(Cl)cn1 (stereo not drawn),-1,6,4,-1,0,·,·
Cn1c(SC2=CS(=O)(=O)c3ccccc32)nc2ccccc21,-9,1,-8,-5,74*,75,i
c1ccc(OCCCCn2cnc3ccccc32)cc1,-6,0,3,-10,45*,100,i
COc1cc(CCC(=O)OCC(=O)Nc2ccc(F)cc2F)cc(OC)c1OC,-2,1,8,0,0,·,·
O=C(O)CCN1C(=O)/C(=C\c2ccc(-c3nc4ccccc4s3)o2)SC1=S,2,0,43,-6,55*,·,·
CCOC(=O)c1c(C)[nH]c(C)c1C(=O)COC(=O)c1cccc(S(=O)(=O)N(CC)CC)c1,-4,1,6,-9,44*,118,i
COC(=O)c1ccc(C2NCCc3cc(OC)c(OC)cc32)cc1 (stereo not drawn),1,0,2,-9,-13,·,·
COc1ccc(-n2nc3c(N4CCC(C(=O)NCc5cccc(C)c5)CC4)nnc(C)c3c2C)cc1,-9,19,48,9,92*,27*,i
COC(=O)[C@]1(Sc2ccccc2)CC(=O)N[C@@H]1c1ccccc1,0,·,-3,4,·,·,·
Cc1ccccc1C(=O)c1cccn1CC(=O)NCc1cccc(Cl)c1,4,2,0,-2,4,·,·
C/C(Cc1nnn(-c2cc(C)on2)n1)=N\O,5,0,-7,-2,5,·,·
COc1ccccc1CNC(=O)CCn1c(=O)[nH]c2ccsc2c1=O,4,1,-1,5,2,54*!,i
COc1ccccc1C(C)NC(=O)c1cc(=O)[nH]c2ccccc12 (stereo not drawn),2,0,5,-1,9,·,·
CC1(NC(=O)Cn2cc(C(F)(F)F)ccc2=O)CCS(=O)(=O)C1 (stereo not drawn),5,0,-1,1,8,·,·
CCCCCN(C(=O)CCC(=O)OCC(=O)Nc1cccc(CC)c1)c1c(N)n(CCCC)c(=O)[nH]c1=O,2,2,6,-2,0,·,·
CCCc1ccc(OCc2nc(-c3ccc(NC(=O)c4cccs4)cc3)no2)cc1,1,-1,0,0,-5,75,i
O=C(CSc1nnc2c(n1)[nH]c1ccc(F)cc12)Nc1ccccc1F,6,0,4,3,0,·,·
